Results as given in PubChem BioAssay (EPA / NIEHS).
Inconclusive results are not listed. Some structures have more than one record in an assay (separate samples or runs), and their calls can disagree. Calls of active or inactive are those of the source. How the source made its calls, unless noted: active means hit-call score of the fitted dose curve at least 0.9, where 1 is the maximum; inconclusive means response in the unintended direction; inactive means score below 0.9.

Experiments:
[1] = ATG_CMV_CIS: Attagene CIS-FACTORIAL HepG2 Assay for human CMV (Internal Marker) (AID 2282928; active means hit-call score of the fitted dose curve at least 0.9, where 1 is the maximum; inactive means score below 0.9;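 further: endpoint acts as a background internal control marker rather than a target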); settings: HepG2 CMV promoter reporter, transcription factor profiling; actives raise or lower the signal
Method in brief: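 Cell system: HepG2, transiently transfected multiple reporter units under cis promoters. Exposure: 24 h. Detection: RT-PCR, FAM labeling, HpaI digestion, capillary electrophoresis. Analysis: bidirectional, DMSO baseline.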

[2] = ATG_GRE_CIS: Attagene CIS-FACTORIAL HepG2 Assay for human Glucocorticoid Response Elements (GRE) (AID 2282947; active means hit-call score of the fitted dose curve at least 0.9, where 1 is the maximum; inactive means score below 0.9); settings: HepG2 GRE cis-reporter, Attagene multiplex mRNA; actives raise or lower the signal
Method in brief: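 HepG2 cells transiently transfected with multiple cis-promoter reporter units measure endogenous TF activity; 24 h compound exposure. Reporter mRNA quantified by RT-PCR, FAM labelling, HpaI digestion and capillary electrophoresis; bidirectional fit vs DMSO baseline.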

[3] = molecular target: Hepatocyte nuclear factor 6 (Homo sapiens) (UniProt Q9UBC0); assay: ATG_HNF6_CIS: Attagene CIS-FACTORIAL HepG2 Assay for human Hepatocyte Nuclear Factor 6 (HNF6) (AID 2282952; active means hit-call score of the fitted dose curve at least 0.9, where 1 is the maximum; inactive means score below 0.9); settings: HepG2 Attagene cis-factorial HNF6 reporter transcription; actives raise or lower the signal
Hepatocyte nuclear factor 6 (Homo sapiens), sequence (Q9UBC0 whole entry, looked up): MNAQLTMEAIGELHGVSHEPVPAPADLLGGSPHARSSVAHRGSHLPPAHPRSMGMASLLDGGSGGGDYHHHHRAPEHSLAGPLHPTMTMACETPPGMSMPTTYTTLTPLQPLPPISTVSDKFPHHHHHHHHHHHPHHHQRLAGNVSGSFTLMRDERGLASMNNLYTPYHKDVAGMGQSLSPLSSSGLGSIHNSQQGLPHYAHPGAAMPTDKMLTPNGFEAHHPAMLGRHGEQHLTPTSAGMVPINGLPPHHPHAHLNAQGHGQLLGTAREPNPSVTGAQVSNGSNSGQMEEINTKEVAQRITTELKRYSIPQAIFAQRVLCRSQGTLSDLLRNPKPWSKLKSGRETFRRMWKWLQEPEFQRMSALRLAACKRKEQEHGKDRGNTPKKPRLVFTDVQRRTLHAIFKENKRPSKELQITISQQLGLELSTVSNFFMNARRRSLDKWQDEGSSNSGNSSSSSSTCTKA
Method in brief: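 HepG2, transient MRTU transfection (cis promoters); 24 h chemical exposure; total RNA → oligo(dT) RT → PCR → 6-FAM labelling → HpaI cut → CE; bidirectional fit vs DMSO.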

[4] = ATG_PPRE_CIS: Attagene CIS-FACTORIAL HepG2 Assay for human Peroxisome Proliferator-activated Response Element (PPRE) (AID 2282958; active means hit-call score of the fitted dose curve at least 0.9, where 1 is the maximum; inactive means score below 0.9); settings: HepG2 PPRE cis-element reporter, Attagene transcription factor profiling; actives raise or lower the signal
Method in brief: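 DMSO served as negative control and baseline for bidirectional curve fitting. Signal came from PPRE-regulated reporter mRNA in HepG2 cells, measured 24 h post-dosing by RT-PCR, 6-FAM primer extension and capillary electrophoresis.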

[5] = ATG_TAL_CIS: Attagene CIS-FACTORIAL HepG2 Assay for human TAL Basal Promoter (AID 2282966; active means hit-call score of the fitted dose curve at least 0.9, where 1 is the maximum; inactive means score below 0.9;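 further: background control endpoint measuring basal TAL promoter reporter mRNA not a specific factor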); settings: HepG2 Attagene cis-factorial TAL promoter reporter; actives raise or lower the signal
Method in brief: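 Fluorescence of labelled reporter cDNA fragments, resolved by capillary electrophoresis, gave the readout. Human HepG2 liver cells carried transiently transfected cis-element reporter units and were treated for 24 hours; activity was fitted bidirectionally against DMSO.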

[6] = molecular target: Nuclear receptor subfamily 4 group A member 2 (Homo sapiens) (UniProt P43354); assay: ATG_NURR1_TRANS: Attagene TRANS-FACTORIAL HepG2 Assay for human Nuclear Receptor Related Protein 1 (NURR1) (AID 2282985); settings: HepG2 Attagene TRANS reporter, mRNA readout
Nuclear receptor subfamily 4 group A member 2 (Homo sapiens), sequence (P43354 whole entry, looked up, the tested form may be a part): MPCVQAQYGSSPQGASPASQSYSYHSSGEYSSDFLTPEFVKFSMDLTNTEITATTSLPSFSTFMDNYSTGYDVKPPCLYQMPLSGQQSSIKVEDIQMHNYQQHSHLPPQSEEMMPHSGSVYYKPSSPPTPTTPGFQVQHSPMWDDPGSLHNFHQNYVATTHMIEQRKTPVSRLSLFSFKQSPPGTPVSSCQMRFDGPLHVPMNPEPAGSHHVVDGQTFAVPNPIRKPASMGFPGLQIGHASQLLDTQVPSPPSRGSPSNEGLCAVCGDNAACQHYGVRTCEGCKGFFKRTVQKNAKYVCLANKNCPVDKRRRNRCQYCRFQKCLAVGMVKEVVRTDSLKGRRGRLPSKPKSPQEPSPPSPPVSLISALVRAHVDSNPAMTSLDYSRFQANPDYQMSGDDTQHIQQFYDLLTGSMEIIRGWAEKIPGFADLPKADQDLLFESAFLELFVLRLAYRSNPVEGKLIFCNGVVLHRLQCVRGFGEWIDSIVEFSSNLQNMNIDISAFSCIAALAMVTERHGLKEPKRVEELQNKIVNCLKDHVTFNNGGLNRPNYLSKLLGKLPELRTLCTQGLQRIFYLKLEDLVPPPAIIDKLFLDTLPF
Method in brief: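 HepG2 cells transiently transfected with GAL4-UAS reporter units and chimeric NR-Gal4 constructs; chemical exposure 24 h. Reporter mRNA quantified by RT-PCR, fluorescent labelling and capillary electrophoresis; gain of signal fitted relative to DMSO baseline.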

[7] = ATG_NFI_CIS: Attagene CIS-FACTORIAL HepG2 Assay for human Nuclear Factor I (NFI) (AID 2282989; active means hit-call score of the fitted dose curve at least 0.9, where 1 is the maximum; inactive means score below 0.9); settings: HepG2 cis-regulatory reporter, NFI response element transcription; actives raise or lower the signal
Method in brief: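 HepG2 cells transiently transfected with cis-element-driven multiplexed reporter transcription units, dosed for 24 h. Reporter mRNA quantified by RT-PCR, fluorescent labelling, HpaI digestion and capillary electrophoresis; bidirectional fit versus DMSO baseline.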

[8] = ATG_NF_kB_CIS: Attagene CIS-FACTORIAL HepG2 Assay for human Nuclear Factor Kappa B (NF-kB) (AID 2282991; active means hit-call score of the fitted dose curve at least 0.9, where 1 is the maximum; inactive means score below 0.9); settings: HepG2 Attagene cis-factorial NF-kB reporter mRNA; actives raise or lower the signal
Method in brief: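 DMSO served as negative control and baseline for bidirectional curve fitting. Transiently transfected HepG2 cells were dosed for 24 h, then reporter transcripts were measured by RT-PCR with capillary electrophoresis detection.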

[9] = molecular target: Peroxisome proliferator-activated receptor gamma (Homo sapiens) (UniProt P37231); assay: ATG_PPARg_TRANS: Attagene TRANS-FACTORIAL HepG2 Assay for human Peroxisome Proliferator-activated Receptor-gamma (PPARg) (AID 2283007)
Peroxisome proliferator-activated receptor gamma (Homo sapiens), sequence (P37231 whole entry, looked up, the tested form may be a part): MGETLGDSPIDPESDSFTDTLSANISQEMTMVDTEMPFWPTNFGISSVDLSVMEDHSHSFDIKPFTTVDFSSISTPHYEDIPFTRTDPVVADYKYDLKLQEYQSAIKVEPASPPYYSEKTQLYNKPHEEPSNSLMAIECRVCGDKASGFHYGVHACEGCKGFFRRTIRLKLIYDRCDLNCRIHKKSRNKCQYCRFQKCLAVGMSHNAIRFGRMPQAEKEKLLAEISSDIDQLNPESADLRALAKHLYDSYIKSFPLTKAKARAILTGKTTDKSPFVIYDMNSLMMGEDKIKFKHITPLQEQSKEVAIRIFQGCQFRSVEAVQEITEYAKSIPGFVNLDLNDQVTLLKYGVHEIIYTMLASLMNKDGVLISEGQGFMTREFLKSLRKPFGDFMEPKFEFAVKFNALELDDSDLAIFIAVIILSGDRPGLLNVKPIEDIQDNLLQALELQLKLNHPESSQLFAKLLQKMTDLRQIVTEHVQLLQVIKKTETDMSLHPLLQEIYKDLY
Method in brief: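 Chimeric NR-Gal4 transactivation is measured in transiently transfected HepG2 cells by reporter mRNA induction at 24 h. Detection uses RT-PCR with fluorescent labelling and capillary electrophoresis; DMSO defines baseline.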

[10] = molecular target: Nuclear receptor subfamily 1 group I member 2 (Homo sapiens) (UniProt O75469); assay: ATG_PXR_TRANS: Attagene TRANS-FACTORIAL HepG2 Assay for human Pregnane X Receptor (PXR) (AID 2283008)
Nuclear receptor subfamily 1 group I member 2 (Homo sapiens), sequence (O75469 whole entry, looked up, the tested form may be a part): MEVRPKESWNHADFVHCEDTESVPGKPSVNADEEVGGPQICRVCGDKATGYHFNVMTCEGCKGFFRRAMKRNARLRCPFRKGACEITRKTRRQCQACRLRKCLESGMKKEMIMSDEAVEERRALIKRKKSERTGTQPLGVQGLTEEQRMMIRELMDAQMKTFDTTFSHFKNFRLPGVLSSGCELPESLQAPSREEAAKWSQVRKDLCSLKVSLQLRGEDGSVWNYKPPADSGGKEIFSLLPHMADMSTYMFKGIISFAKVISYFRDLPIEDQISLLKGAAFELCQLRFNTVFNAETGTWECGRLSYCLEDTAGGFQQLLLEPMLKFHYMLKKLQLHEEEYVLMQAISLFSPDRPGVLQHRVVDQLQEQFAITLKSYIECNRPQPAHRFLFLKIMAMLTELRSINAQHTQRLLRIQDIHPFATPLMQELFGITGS
Method in brief: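 Fluorescence intensity of FAM-labelled, HpaI-digested reporter amplicons, separated by capillary electrophoresis, quantifies induction. HepG2 cells with PXR-Gal4 trans-reporter system were exposed 24 h; DMSO defines baseline.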

[11] = molecular target: human Thyroid Receptor alpha (THRa1), THRA (gene 7067) (UniProt P10827); assay: ATG_THRa1_TRANS: Attagene TRANS-FACTORIAL HepG2 Assay for human Thyroid Receptor alpha (THRa1) (AID 2283014)
human Thyroid Receptor alpha (THRa1), THRA (gene 7067), sequence (P10827 whole entry, looked up, the tested form may be a part): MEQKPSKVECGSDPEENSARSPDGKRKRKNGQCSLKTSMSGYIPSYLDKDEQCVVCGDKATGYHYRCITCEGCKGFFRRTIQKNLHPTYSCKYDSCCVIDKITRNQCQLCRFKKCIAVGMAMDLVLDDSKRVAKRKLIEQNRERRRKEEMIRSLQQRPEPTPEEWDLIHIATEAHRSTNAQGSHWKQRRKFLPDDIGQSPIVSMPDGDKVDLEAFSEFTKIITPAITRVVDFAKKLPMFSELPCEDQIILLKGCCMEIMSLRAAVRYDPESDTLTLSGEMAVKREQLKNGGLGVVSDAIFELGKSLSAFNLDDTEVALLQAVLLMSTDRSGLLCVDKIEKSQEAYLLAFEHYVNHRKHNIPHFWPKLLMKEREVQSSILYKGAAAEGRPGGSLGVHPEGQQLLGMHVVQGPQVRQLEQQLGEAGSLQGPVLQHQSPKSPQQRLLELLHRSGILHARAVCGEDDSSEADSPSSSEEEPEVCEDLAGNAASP
Method in brief: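 Reporter transcript induction, read by capillary electrophoresis of 6-FAM-labelled RT-PCR products, reflects activity of a transfected THRa1-Gal4 fusion in HepG2 liver cells. Cells were dosed for 24 h; activity was fitted in the positive direction against DMSO.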

[12] = ATG_XTT_Cytotoxicity: Cytotoxicity Assessment in the Attagene TRANS-FACTORIAL HepG2 Assay (AID 2283584)
Method in brief: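 Cells: human HepG2, transiently transfected with MRTU reporter constructs. Exposure 24 h. Readout: XTT, cell number. Baseline/neg ctrl DMSO; loss-of-signal scored.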

[13] = molecular target: Cellular tumor antigen p53 (Homo sapiens) (UniProt P04637); assay: TOX21_p53_BLA_p2_ratio: Tox21 HCT-116 p53 Agonism Beta-lactamase Assay, Ratio, Phase 2 (AID 2283592)
Cellular tumor antigen p53 (Homo sapiens), sequence (P04637 whole entry, looked up): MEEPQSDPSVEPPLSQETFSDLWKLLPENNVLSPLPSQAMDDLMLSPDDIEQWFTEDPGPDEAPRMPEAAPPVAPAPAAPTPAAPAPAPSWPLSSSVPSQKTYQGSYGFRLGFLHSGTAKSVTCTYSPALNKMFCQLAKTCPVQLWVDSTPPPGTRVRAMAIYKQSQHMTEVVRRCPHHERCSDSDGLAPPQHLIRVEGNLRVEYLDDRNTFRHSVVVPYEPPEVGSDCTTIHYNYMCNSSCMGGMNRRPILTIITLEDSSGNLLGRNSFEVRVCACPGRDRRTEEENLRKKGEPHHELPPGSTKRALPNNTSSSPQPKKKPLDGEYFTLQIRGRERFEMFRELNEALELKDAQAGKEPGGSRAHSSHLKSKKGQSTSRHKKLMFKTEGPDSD
Method in brief: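 HCT116 p53-bla; 4000 cells/well; 5 h pre-incubation; cpd in DMSO, 217-fold dilution; 16 h 37C/5% CO2; CCF4-AM 2 h RT; Ex 405, Em 460/530 ratio; DMSO = baseline; positive fitting direction.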

[14] = molecular target: Cellular tumor antigen p53 (Homo sapiens) (UniProt P04637); assay: TOX21_p53_BLA_p5_ratio: Tox21 HCT-116 p53 Agonism Beta-lactamase Assay, Ratio, Phase 5 (AID 2283599)
Method in brief: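 HCT-116 cells carrying a p53-inducible beta-lactamase reporter were seeded at 4000 cells/well and dosed after 5 h with compound in DMSO (217-fold dilution). After 16 h at 37C, CCF4-AM substrate was added for 2 h, and the 460/530 nm emission ratio was scored as gain-of-signal versus DMSO.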

[15] = ACEA_ER_AUC_viability: ACEA Biosciences xCELLigence Real-Time Cell Analysis on Estrogen Receptor Agonism for Viability (AID 2283782);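 further: continuous compound exposure with impedance area under curve over 80 h; hit means loss of impedance signal meaning reduced cell growth or viability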
Method in brief: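 T-47D human breast cells in phenol red-free RPMI1640 with 10% charcoal-stripped FBS were dosed with an 8-point 1:4 dilution series from 100 uM top final concentration, in duplicate. Impedance-based growth was followed for 80 h; AUC analysed versus DMSO.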

[16] = ATG_VDRE_CIS: Attagene CIS-FACTORIAL HepG2 Assay for human Vitamin D Receptor Element (VDRE) (AID 2282968; active means hit-call score of the fitted dose curve at least 0.9, where 1 is the maximum; inactive means score below 0.9); settings: HepG2 VDRE cis-reporter transcription, actives raise or lower the signal
Method in brief: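 HepG2 cells transiently transfected with cis-element reporter units, dosed 24 h; reporter mRNA measured by RT-PCR, 6-FAM labeling, HpaI digestion and capillary electrophoresis. Activity fitted bidirectionally against DMSO baseline.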

[17] = ATG_M_06_TRANS: Attagene TRANS-FACTORIAL HepG2 Assay for M06 Transcription Factor (Internal Marker) (AID 2282983); settings: HepG2 Attagene TRANS M06 internal marker reporter;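 further: reporter transcript level by RT-PCR then capillary electrophoresis fluorescence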
Method in brief: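 Transfect HepG2 with MRTUs → dose compounds 24 h → isolate RNA, oligo(dT) RT → PCR with reporter primers → 6-FAM primer extension → HpaI digest → CE fragment analysis. Positive direction vs DMSO.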

[18] = ATG_M_32_TRANS: Attagene TRANS-FACTORIAL HepG2 Assay for M32 Transcription Factor (Internal Marker) (AID 2282984); settings: HepG2 Attagene TRANS M32 internal marker reporter;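 further: transcript level of a background control reporter unit measured by RT-PCR and capillary electrophoresis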
Method in brief: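 HepG2 cells transiently transfected with multiple GAL4-UAS reporter transcription units, dosed for 24 hours; reporter mRNA quantified by RT-PCR, 6-FAM primer extension, HpaI digestion and capillary electrophoresis. Gain-of-signal fitted versus DMSO baseline; internal background-control marker.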

[19] = molecular target: Retinoic acid receptor RXR-alpha (Homo sapiens) (UniProt P19793); assay: ATG_RXRa_TRANS: Attagene TRANS-FACTORIAL HepG2 Assay for human Retinoid X Receptor alpha (RXRa) (AID 2283012)
Retinoic acid receptor RXR-alpha (Homo sapiens), sequence (P19793 whole entry, looked up, the tested form may be a part): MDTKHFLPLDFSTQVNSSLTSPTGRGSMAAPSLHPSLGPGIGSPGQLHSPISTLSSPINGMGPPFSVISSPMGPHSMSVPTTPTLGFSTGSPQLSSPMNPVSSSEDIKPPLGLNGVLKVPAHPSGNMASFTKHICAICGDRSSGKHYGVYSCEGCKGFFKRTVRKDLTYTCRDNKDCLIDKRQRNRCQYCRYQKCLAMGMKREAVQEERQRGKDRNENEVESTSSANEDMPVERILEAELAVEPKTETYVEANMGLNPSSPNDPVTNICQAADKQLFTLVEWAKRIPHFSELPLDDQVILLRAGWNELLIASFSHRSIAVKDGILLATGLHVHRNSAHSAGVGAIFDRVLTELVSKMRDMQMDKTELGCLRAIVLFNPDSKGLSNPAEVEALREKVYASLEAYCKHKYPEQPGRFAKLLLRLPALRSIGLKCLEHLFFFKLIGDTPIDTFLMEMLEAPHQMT
Method in brief: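 Cells (HepG2) carried transiently transfected GAL4-responsive reporter units. Following a 24 h chemical incubation, reporter mRNA induction was read via RT-PCR fragment analysis; DMSO served as negative control and baseline.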

[20] = ATG_PBREM_CIS: Attagene CIS-FACTORIAL HepG2 Assay for human Phenobarbital-responsive Enhancer Module (PBREM) (AID 2282955; active means hit-call score of the fitted dose curve at least 0.9, where 1 is the maximum; inactive means score below 0.9); settings: HepG2 PBREM cis-reporter, Attagene multiplexed transcription; actives raise or lower the signal
Method in brief: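 Multiplexed cis-reporter readout in human hepatoma HepG2 cells; PBREM-regulated transcript quantified after 24 h exposure by fluorescent RT-PCR fragment analysis. Signal changes up or down fitted relative to DMSO.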

Measured: AC50

CC1(C)[C@H](C(=O)O[C@H](C#N)c2cccc(Oc3ccccc3)c2)[C@@H]1C=C(Br)Br
active: [9] 2.94 µM | [10] 0.166 µM | [14] 82.2 µM | [15] 72.7 µM
inactive: [1] | [2] | [3] | [4] | [5] | [6] | [7] | [8] | [11] | [12] | [13] | [14]

Nc1ccccc1
not listed: [1] | [3] | [6] | [8] | [9] | [10] | [12] | [20]
inactive: all other assays above

O=C(NCNC(=O)NC1C(=O)NC(=O)N1CO)NC1C(=O)NC(=O)N1CO (configuration not stated)
active: [15] 9.92 µM
not listed: [1] | [5] | [6] | [8] | [16] | [18] | [20]
inactive: all other assays above

CC(=O)c1cc2c(cc1C)C(C)(C)C(C)CC2(C)C (configuration not stated)
active: [3] 171 µM | [10] 3.25 µM | [19] 22.8 µM | [15] 79.9 µM
not listed: [1] | [2] | [6] | [7]
inactive: all other assays above

C=Cc1cccc(CCl)c1
inactive: [20] | [5] | [18] | [6] | [8] | [11] | [12] | [13] | [14]
active: [2] 100 µM

CCc1cc(C)cc(CC)c1-c1c(OC(=O)C(C)(C)C)n2n(c1=O)CCOCC2
inactive: [1] | [2] | [4] | [5] | [16] | [18] | [6] | [8] | [9] | [10] | [19]

C=COCCCl
not listed: [6] | [9] | [10] | [13] | [14]
inactive: all other assays above

N#CC(c1ccccc1)c1ccccc1
active: [16] 30.3 µM | [9] 83.2 µM | [10] 4.59 µM
not listed: [3] | [5] | [8] | [12] | [14] | [15] | [18]
inactive: all other assays above

C[C@]12CCC(=O)C(O)=C1CC[C@@H]1[C@@H]2CC[C@]2(C)C(=O)CC[C@@H]12
not listed: [4] | [6] | [11] | [15] | [17] | [18]
inactive: all other assays above

O=C1C=CC(=O)C=C1
active: [15] 73.5 µM
not listed: [1] | [2] | [4] | [7] | [16]
inactive: all other assays above

Cc1ccc(C)c2ccccc12
active: [10] 51.3 µM
not listed: [2] | [5] | [8] | [13] | [14] | [17]
inactive: all other assays above

CCC[N+](=O)[O-]
not listed: [2] | [5] | [6] | [9] | [13] | [19]
inactive: all other assays above

c1cc(OCC2CO2)ccc1Cc1ccc(OCC2CO2)cc1 (configuration not stated)
active: [1] 49.6 µM | [3] 45.8 µM | [4] 51.5 µM | [16] 8.36 µM | [8] 54.7 µM | [10] 20.6 µM
not listed: [7] | [9] | [11] | [15]
inactive: all other assays above

O=C(O)c1cc[c]([Hg][Cl])cc1
active: [9] 44.6 µM
not listed: [7] | [10] | [15] | [18]
inactive: all other assays above

CCCCCCC1CCOC1=O (configuration not stated)
active: [15] 23.3 µM
not listed: [4] | [5] | [6] | [11] | [17] | [19]
inactive: all other assays above

CC1(C)CC(=O)CC(C)(C)N1[O]
not listed: [1] | [2] | [3] | [5] | [11] | [14] | [17] | [19]
inactive: all other assays above

CN(N=O)c1ccccc1
not listed: [1] | [6] | [11] | [12] | [13] | [14] | [15] | [19]
inactive: all other assays above

COC(C)(C)CCC[C@H](C)C/C=C/C(C)=C/C(=O)OC(C)C
active: [1] 100 µM | [6] 121 µM | [9] 7.82 µM | [10] 16.3 µM | [15] 79.3 µM
not listed: [2] | [4] | [5] | [7] | [12] | [16]
inactive: all other assays above
